HT1080-NT tox: qHTS for induction of synthetic lethality in tumor cells producing 2HG: qHTS for the HT-1080-NT fibrosarcoma cell line; HT-1080-NT fibrosarcoma viability, CellTiter-Glo ATP luminescence, 48 h; AID 686970, 2013; Potency, µM (titrated, usually from 46.1 µM), for inactives: at the top dose activity, negative = less viability, hits mostly cytotoxic; 360,000 tested, 1.6% active;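 note: NT is the 2HG producing partner of a matched IDH1 knockdown line; potency is the fitted concentration of half-maximal effect; 0% = DMSO-treated cells and -100% = media-only wells without cells; nearly all actives have a fitted effect of over 55% in size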
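Luminescent CellTiter-Glo readout after 48 hours of compound exposure at 37 degrees C defined viability of HT-1080-NT cells. Activity was normalized to DMSO wells and cell-free media wells; concentration-response curves were fitted and assigned curve classes.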
IL-1B inflam inh: qHTS for Inhibitors of Inflammasome Signaling: IL-1-beta AlphaLISA Primary Screen | THP-1 LPS/ATP IL-1B secretion, AlphaLISA, 16 h; stronger effect = lower value | activity change, % at 57.5 µM | 360,000 tested, 4.7% active | AID 743279, 2014; in the data active = activity change below about -50%; inconclusive = mostly about -30% to -49%
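THP-1 cells pretreated 1 hr with compounds (up to 57.5 uM final), then stimulated with LPS (250 ng/mL final) plus ATP (1.25 mM final); secreted IL-1B measured by AlphaLISA after 16 hr, decreased signal indicating inhibition.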
HT1080 IDH1KD tx: qHTS for induction of synthetic lethality in tumor cells producing 2HG: qHTS for the HT-1080-IDH1KD cell line; HT-1080 IDH1 knockdown viability, ATP luminescence, 48 h; 360,000 tested, 2% active; Potency, µM (doses to about 46.1 µM), for the others: at the highest dose activity, negative = toxicity, actives largely listed as cytotoxic;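 note: potency is the fitted concentration of half-maximal effect; 0% = DMSO wells and -100% = cell-free medium wells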
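IDH1KD HT-1080 cells, 750/well, RPMI + 5% FBS; compound pinned after 2 h settling; 48 h, 37 °C; CellTiter-Glo luminescence; % activity normalised to DMSO and no-cell wells; curves fitted, classed by r2 and efficacy.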
ELG1 DNA repair: qHTS screen for small molecules that inhibit ELG1-dependent DNA repair in human embryonic kidney (HEK293T) cells expressing luciferase-tagged ELG1; HEK293T ELG1-luciferase reporter, luminescence, 16 h; DNA damage induced by 5-fluorouridine; Potency, µM (highest dose often 46.1 µM), for inactives: at the highest dose activity change, negative = inhibition, most hits filed as inhibitors; 330,000 tested, 2.3% active; note: potency is the fitted concentration of half-maximal effect; nearly all actives have a fitted effect of over 55% in size
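5-Fluorouridine DNA damage + compound/DMSO, 2,000 cells/well, 16 h, 37 °C/5% CO2. ONE-Glo, 30 min RT, luminescence. Readout = decrease in reporter signal.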
DT40 TDP1 CPT: qHTS for Inhibitors of human tyrosyl-DNA phosphodiesterase 1 (TDP1): qHTS in cells in presence of CPT | chicken DT40 Tdp1-/-;hTDP1 cells + 20 nM CPT, ATP luminescence, 48 h | Potency, µM (titrated, usually from 46.2 µM), for the others: at the top dose activity change, negative = growth inhibition, actives largely listed as inhibitors | 420,000 tested, 12% active | AID 686979, 2013; note: potency is the fitted concentration of half-maximal effect; nearly all actives have a fitted effect of over 55% in size
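Chicken DT40 Tdp1-/- cells complemented with human TDP1, 400 cells/well, exposed to compounds plus 20 nM camptothecin for at least 48 h at 37 C; viability read as ATP content by CellTiter-Glo luminescence.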
TDP1 cell noCPT: qHTS for Inhibitors of human tyrosyl-DNA phosphodiesterase 1 (TDP1): qHTS in cells in absence of CPT; DT40 Tdp1-/- hTDP1 cells, no CPT, ATP luminescence, 48 h; Potency, µM (series often up to 46.2 µM), for the others: top-dose activity change, negative = growth inhibition, actives largely listed as inhibitors; 420,000 tested, 15% active; note: potency is the fitted concentration of half-maximal effect; nearly all actives have a fitted effect of over 55% in size
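No-CPT arm: Tdp1-/-;hTDP1 DT40 cells (400/well) plus compounds, incubated ≥48 hr at 37 °C. Readout CellTiter-Glo luminescence.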
An asterisk follows results filed as active; ? = inconclusive; . = not tested or not shown; [ ] = another dose, or the depositor's remark. Only some compounds are listed: those with a hit (about 19% of all), similar ones and a draw of the others. Unless noted, calls come from the whole dose curve; as a rule, active = well fitted curve in the direction sought with a large enough effect; inconclusive = small, poorly fitted or top-dose-only effect, or another doubt; inactive = no such curve, though single readings can be large; an effect the other way counts as inactive or inconclusive. Unless noted, % is set by controls: 0 for no effect and ±100 for the full control effect.

SMILES	HT1080-NT tox	IL-1B inflam inh	HT1080 IDH1KD tx	ELG1 DNA repair	DT40 TDP1 CPT	TDP1 cell noCPT
O=[N+]([O-])c1ccccc1Sc1nccn1Cc1ccccc1	2%	-12	10%	7%	-12%	-14%
CS(=O)(=O)c1nc(S(=O)(=O)c2ccc(Cl)cc2)c(N2CCC(C(N)=O)CC2)s1	19%	-79*	2%	-22%	?	?
O=[N+]([O-])c1ccc(SCCc2ccccn2)cc1	0%	-7	-19%	?	-15%	-29%
CCN(CC)c1ccc(NC(=O)CCS(=O)(=O)c2ccc(Br)cc2)c(C)c1	12%	13	-2%	-5%	?	-24%
Oc1ccc(Nc2nc(N3CCCC3)c3ccccc3n2)cc1	?	-99*	?	8%	26µM*	21µM*
Nc1ccc(Cc2ccc(N)c(O)c2)cc1O	-28%	6	-22%	9.2µM*	23µM*	?
COc1ccc(Br)c(C(=O)N2CCN(S(=O)(=O)c3cccs3)CC2)c1	4%	0	7%	0%	-20%	-6%
O=[N+]([O-])c1ccc2nc(-c3ccccc3[N+](=O)[O-])[nH]c2c1	-13%	?	-7%	26%	0%	-12%
Cc1ccc(C)c(NC(=O)c2nc(-c3ccccc3)n(-c3ccccc3)n2)c1	13%	?	4%	?	?	?
COc1cccc(CN2CCCC(c3nc(C)ncc3-c3ccc(F)cc3)C2)c1OC (stereo not drawn)	.	.	.	.	?	21µM*
CN1CCN(c2ccc(C(F)(F)F)cc2NC(=O)c2ccco2)CC1	-2%	-18	-18%	-1%	-15%	?
CN(Cc1ccccc1Cl)C(=O)C1CCC(=O)N(C2CCCCCC2)C1 (stereo not drawn)	18%	-21	4%	-11%	?	?
COC(=O)c1c(-c2ccc3ccccc3c2)csc1NC(=O)Cc1ccc(OC)c(OC)c1	-27%	?	-6%[9.24 µM]	?	-74%	13µM*
CCN1C(=O)c2ccccc2C1Nc1ccc(OCCN2CCCCC2)cc1 (stereo not drawn)	.	.	.	.	-7%	-29%
Cc1nn2c(NCCN(C)C)c3c(nc2c1-c1ccccc1)CCCC3	15µM*	-58*	15µM*	?	0.58µM*	1µM*
COc1ccccc1CCNC(=O)c1cc(-c2ccccn2)nc2ccc(Br)cc12	.	.	.	24%	.	.
Cc1cccc(NCc2cc(Cl)cc(Cl)c2O)n1	?	-51*	4%[9.24 µM]	-5%	-8%	0%
CN(C)c1ccc(-c2nc(-c3cccs3)c(-c3cccs3)[nH]2)cc1	.	.	.	.	10µM*	9.2µM*
Cc1c(C(=O)N2CCCC2)oc2c1-c1nn(CC(=O)NCc3ccccc3Br)cc1CC2	.	.	.	.	?	21µM*

High-throughput results as filed in PubChem.
